This note sets out measurements from PubChem BioAssay (NCI).

The panel holds about 83,000 compounds, 20% with a hit somewhere; the sample as a whole holds those more often.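 Interpretation: 100, growth as untreated; towards 0, rising growth inhibition; 0, no net growth; 0 to -100, cell death. Compounds scoring below 10 were considered active.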 Unmarked numbers belong to inactive results. Activity calls are given as the source filed them.

Holding throughout (experiment): NCI-60 one-dose screen, 48 h (100 = growth as untreated, 0 = no growth, -100 = all killed)
What all share (conditions): 10 µM

Experiment [1] has as its system HCT-15 colon.
Experiment [2] deals with HT29 colon.
Experiment [3] has as its system SNB-75 CNS.
Experiment [4] deals with SNB-19 CNS.
Experiment [5] relates to U251 CNS.
Experiment [6] deals with PC-3 prostate.
The subject of experiment [7] is SK-MEL-5 melanoma.
The test system of experiment [8] is UACC-62 melanoma.
Experiment [9] deals with LOX IMVI melanoma.
The subject of experiment [10] is SK-MEL-28 melanoma.
Experiment [11] has as its system SK-MEL-2 melanoma.
Experiment [12] deals with EKVX NSCLC.
For experiment [13], the system named is SN12C renal.
In experiment [14] the test system is UO-31 renal.
Experiment [15] has as its system TK-10 renal.
For experiment [16], the system named is ACHN renal.
Experiment [17] deals with CAKI-1 renal.
Experiment [18] relates to A498 renal.
Experiment [19] concerns CCRF-CEM leukemia.
Experiment [20] relates to MOLT-4 leukemia.

As for `COc1cnc2c(c1)C(=O)c1c-2n(CCCNC(C)C)c(=O)c2cc(OC)c(OC)cc12`, the growth in experiment [1] is 34.6%; in experiment [2], 10.5%; in [3], 70.7%; in [4] it was 25.2%; in experiment [5], 30.4%; in experiment [6], 48.7%. For the same compound, the growth in experiment [7] is 47.7%; in [8], 18.7%; in experiment [9], -88.2% (active); in experiment [10], 94%; in experiment [11] it was 107%; in [12] it was 92.6%. In addition, the growth is 25% in experiment [13]; 29.5% in [14]; 87.6% in [15]; 3.23% (active) in [16]; 15.2% in experiment [17]; 105% in experiment [18]. In addition, the growth in [19] is 16.2%; in experiment [20], 16.5%.
For `CN(C)c1ccc(/C=C/C(=O)c2ccc(NC(=O)CN3C(=O)NC(C)(c4ccccc4)C3=O)cc2)cc1` (stereo not given), the growth in experiment [1] was 26.9%; in experiment [2], 19.5%; in experiment [3], 80.6%; in [4], 70.5%; in experiment [5], 46%; in experiment [6], 43.3%. Besides, the growth in experiment [7] was 23.2%; in experiment [8] it was 46.6%; in experiment [9] it was 41.4%; in experiment [10], 70.7%; in experiment [11], 76.5%; in experiment [12] it was 66.4%. Moreover, the growth in experiment [13] is 73.4%; in [14], 57.7%; in experiment [15], 97.3%; in [16], 59.8%; in experiment [17] it was 66.4%; in [18], 85.5%. For the same compound, the growth was 53.1% in experiment [19] and 36.6% in [20].
`O/N=C(\CSc1nnc(-c2c[nH]c3ccccc23)n1-c1ccccc1)c1ccc(Br)cc1`: the growth in [1] is -92.8% (active); in experiment [2], -76.9% (active); in [3] it was -19.9% (active); in experiment [4], -9.28% (active); in [5], 9.73% (active); in [6], -64.4% (active). Also, the growth in [7] is -24.5% (active); in [8], -90.5% (active); in [9], -87.4% (active); in [10] it was -26.3% (active); in [11], -66.3% (active); in [12] it was -63.3% (active). Moreover, the growth in [13] is -77.2% (active); in [14], 3.58% (active); in experiment [15], -82.8% (active); in [16], -83.5% (active); in [17] it was -94.3% (active); in experiment [18] it was 62.2%. The growth is -6.14% (active) in experiment [19] and -19.2% (active) in experiment [20].
Take `COc1csc(/C=N/NC(=O)c2[nH]c3ccc(Br)cc3c2-c2ccccc2)c1`: the growth in experiment [1] is 0.545% (active); in experiment [2], -30.8% (active); in experiment [3], 4.17% (active); in [4] it was 29.1%; in experiment [5], 9.71% (active); in experiment [6], 14.9%. Further, the growth in experiment [7] was -37.2% (active); in [8] it was 20.3%; in experiment [9] it was 12.6%; in [10], 35.3%; in experiment [11], 10.3%; in [12], 49.2%. In addition, the growth was 5.51% (active) in experiment [13]; 36.7% in [14]; 32.8% in [15]; 19.1% in experiment [16]; 9.49% (active) in [17]; 57.8% in experiment [18]. The results for the growth in experiment [19] and in experiment [20] were -2.42% (active) and 1.69% (active), respectively.
`O=c1c2ccccc2nc(COc2ccccc2)n1/N=C/c1ccc(F)cc1`: the growth was 76.5% in experiment [1]; 61.4% in experiment [2]; 105% in experiment [3]; 87.7% in experiment [4]; 101% in experiment [5]; 76.2% in [6]. Further, the growth in experiment [7] was 68.5%; in experiment [8], 62.9%; in experiment [9], 94.9%; in experiment [10], 96%; in experiment [11], 94.5%; in experiment [12], 92.1%. For the same compound, the growth was 86.5% in experiment [13]; 84.4% in experiment [14]; 105% in [15]; 91.1% in [16]; 94.3% in experiment [17]; 106% in experiment [18]. Also, the growth in [19] is 86.2%; in experiment [20], 72.9%.
Take `O=C(Nc1cccc([N+](=O)[O-])c1)Nc1cccc([N+](=O)[O-])c1`: the growth was 62.7% in [1]; 87.3% in experiment [2]; 90.5% in [3]; 81.7% in experiment [4]; 88.7% in experiment [5]; 52% in [6]. Besides, the growth in experiment [7] was 69.6%; in experiment [8], 68.5%; in [9] it was 87.7%; in experiment [10], 88.7%; in experiment [11], 91.1%; in experiment [12], 77.1%. Also, the growth is 82.4% in [13]; 63.9% in [14]; 84.2% in experiment [15]; 84.8% in experiment [16]; 83.7% in [17]; 94.4% in [18]. For the same compound, the values for the growth in [19] and in experiment [20] were 69.7% and 76.4%, respectively.
On to `O=C(CSc1nnc(-c2c[nH]c3ccccc23)n1-c1ccccc1)Nc1ccc(C(=O)/C=C/c2cccc([N+](=O)[O-])c2)cc1`, for which the growth in experiment [1] is 84.1%; in [2] it was 101%; in experiment [3] it was 99.8%; in [4], 86.5%; in experiment [5], 92.5%; in [6] it was 87%. Besides, the growth was 91.3% in [7]; 76.5% in experiment [8]; 75.6% in experiment [9]; 102% in [10]; 101% in experiment [11]; 83.9% in experiment [12]. For the same compound, the growth was 104% in experiment [13]; 42.9% in experiment [14]; 115% in experiment [15]; 74.3% in experiment [16]; 83.7% in experiment [17]; 95.7% in experiment [18]. Besides, the growth in experiment [19] was 96.1%; in [20] it was 78%.
